Some test systems named below: T-47D breast; BT-549 breast; MDA-MB-435 melanoma; SW-620 colon; MCF7 breast; HCT-116 colon; HCC-2998 colon; KM12 colon.
Common to all, as to test: NCI-60 one-dose screen, 48 h (100 = growth as untreated, 0 = no growth, -100 = all killed)
Common to all, as to conditions: 10 µM unless noted

The panel holds about 83,000 compounds, 20% with a hit somewhere; the sample as a whole holds those more often.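 For each line, cells grew in 96-well plates with the test compound present at a single concentration for 48 hours.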 A number with no mark means an inactive call. Active and inactive are the calls of the source. How the source made its calls: active means growth percent below 10; inactive means the rest.

`O=C(Nc1ncc(Cc2ccccc2)s1)c1ccc2c(c1)OCCO2`: the growth in the assay with T-47D breast was 36%; with BT-549 breast it was 36.1%; with MDA-MB-435 melanoma it was -4.27% (active); in the assay on SW-620 colon, 35.2%; in the assay with MCF7 breast, 10.8%; in the assay on HCT-116 colon, 9.23% (active). Moreover, the growth in the assay on HCC-2998 colon was 13.3%; with KM12 colon, 9.34% (active).

For the compound `COc1cc(-c2c(-c3ccccc3)c[nH]c2C(=O)NCCCO)c(OC)c2c1OCO2`, the growth is 90.9% in the assay with T-47D breast; 106% in the assay on BT-549 breast; 104% in the assay on MDA-MB-435 melanoma; 102% in the assay on SW-620 colon; 110% in the assay on MCF7 breast; 106% with HCT-116 colon. Besides, the growth in the assay with HCC-2998 colon was 110%; in the assay with KM12 colon, 125%.

For `CCOC(=O)C1=C(c2ccccc2)N=C2N(c3ccccc3)N=C(C(C)=O)N2C1c1ccc(Br)cc1` (configuration not stated), the growth with T-47D breast is 79.8%; with BT-549 breast, 98.3%; in the assay on MDA-MB-435 melanoma, 101%; in the assay with SW-620 colon it was 97%; in the assay with MCF7 breast it was 89.2%; in the assay on HCT-116 colon, 84.7%. Also, the growth in the assay on HCC-2998 colon was 103%; with KM12 colon, 94.9%.

Regarding `C#CCOc1ccc(C2=NN(C)C3N=C(Cl)c4ncn(C)c4N23)cc1OCC#C` (configuration not stated), the growth with T-47D breast is 77.4%; in the assay with BT-549 breast, 99.6%; in the assay with MDA-MB-435 melanoma, 108%; in the assay on SW-620 colon it was 93.6%; in the assay with MCF7 breast, 98.5%; in the assay on HCT-116 colon, 93.3%. Moreover, the growth is 104% in the assay on HCC-2998 colon and 102% with KM12 colon.

Take `COc1ccc(/C(C)=C(\c2ccc(Cl)cc2)c2ccc(OCCCN(C)C)cc2)cc1`: the growth with T-47D breast was 58.1%; in the assay with BT-549 breast, 82.3%; in the assay on MDA-MB-435 melanoma it was 39%; in the assay on SW-620 colon it was 46.3%; in the assay with MCF7 breast, 36.9%; in the assay with HCT-116 colon, 37.4%. Further, the results for the growth in the assay on HCC-2998 colon and in the assay with KM12 colon were 100% and 56.5%, respectively.

As for `C=C(c1ccc(C(=O)O)c(F)c1)c1cc2c(cc1C)C(C)(C)C=CC2(C)C`, the growth in the assay with T-47D breast was 58.9%; in the assay on BT-549 breast, 87.4%; in the assay with MDA-MB-435 melanoma, 95.3%; in the assay with SW-620 colon, 110%; in the assay on MCF7 breast, 52.5%; with HCT-116 colon it was 85.4%. Besides, the growth was 112% in the assay on HCC-2998 colon and 66.6% in the assay on KM12 colon.

Consider `C#CCOc1ccc(C2=NN(CCCC)C3N=C(Cl)c4ncn(CCCC)c4N23)cc1OCC#C` (configuration not stated), for which the growth was 69.6% in the assay on T-47D breast; 90.6% with BT-549 breast; 86.7% in the assay on MDA-MB-435 melanoma; 88.7% in the assay on SW-620 colon; 81.8% in the assay with MCF7 breast; 83.1% with HCT-116 colon. Also, the growth is 107% in the assay on HCC-2998 colon and 88.3% in the assay on KM12 colon.

As for `COc1cccc(-c2nn(-c3ccccc3)cc2-c2ccnc(-c3cccnc3)c2)c1`, the growth is 76.9% in the assay with T-47D breast; 98.5% in the assay on BT-549 breast; 97.7% in the assay with MDA-MB-435 melanoma; 109% in the assay on SW-620 colon; 87.1% in the assay with MCF7 breast; 85.7% with HCT-116 colon. The growth in the assay on HCC-2998 colon was 96.4%; in the assay with KM12 colon it was 94.7%.

Consider `CCCCCCC/C=N/NC(=O)c1ccc(-n2cc(-c3ccccc3)nn2)cc1`, for which the growth in the assay with T-47D breast was 95.4%; in the assay on BT-549 breast it was 82.1%; with MDA-MB-435 melanoma, 90.8%; with SW-620 colon, 95.6%; in the assay on MCF7 breast, 85.9%; with HCT-116 colon, 97.5%. Further, the growth in the assay on HCC-2998 colon was 88%; in the assay with KM12 colon, 86.8%.

For `Cc1cc(C)n(C(=O)CSc2nc3sc4c(c3c(=O)n2-c2ccccc2)CCCCC4)n1`, the growth in the assay on T-47D breast was 89.9%; in the assay on BT-549 breast, 100%; in the assay on MDA-MB-435 melanoma, 105%; with SW-620 colon, 102%; with MCF7 breast, 95.1%; in the assay on HCT-116 colon, 104%. The growth with HCC-2998 colon was 109%; with KM12 colon, 105%.

Consider `O=[N+]([O-])c1ccc(N/N=C\c2cc(Cl)ccc2O)nc1`, for which the growth is 25.4% in the assay with T-47D breast; 42.4% with BT-549 breast; 48.7% with MDA-MB-435 melanoma; 32.4% with SW-620 colon; 16% in the assay on MCF7 breast; 16.7% with HCT-116 colon. Besides, the figures for the growth in the assay on HCC-2998 colon and in the assay with KM12 colon were 42% and 29%, respectively.

`Cc1csc(Nc2nc(-c3cccc(Cl)c3)nc(C(Cl)(Cl)Cl)n2)n1`: the growth was 5.33% (active) with T-47D breast; 96.8% in the assay with BT-549 breast; 54.1% with MDA-MB-435 melanoma; 42.4% with SW-620 colon; 20.7% with MCF7 breast; 37.9% in the assay on HCT-116 colon. Further, the values for the growth with HCC-2998 colon and with KM12 colon were 7.13% (active) and 13.8%, respectively.

`CCCCC#Cc1c(I)n(C2OC(CO[Si](C)(C)C(C)(C)C)C3OC(C)(C)OC32)c(=O)[nH]c1=O` (configuration not stated): the growth in the assay with T-47D breast is 12.3%; in the assay on BT-549 breast, 99.2%; in the assay with MDA-MB-435 melanoma, 82.9%; in the assay on SW-620 colon, 47.6%; with MCF7 breast, 62.4%; with HCT-116 colon, 50.2%. Further, the growth was -19.8% (active) with HCC-2998 colon and 109% in the assay with KM12 colon.

`CCOC(=O)C#Cc1c(CC(=O)OCC)nnn1[C@H]1O[C@@H](CO)[C@@H]2OC(C)(C)O[C@@H]21`: the growth is 38.2% with T-47D breast; 87.3% in the assay with BT-549 breast; 87.2% in the assay with MDA-MB-435 melanoma; -19% (active) with SW-620 colon; 11.5% in the assay with MCF7 breast; 65.2% with HCT-116 colon. Further, the growth is 107% with HCC-2998 colon and 103% in the assay on KM12 colon.

(Values after PubChem BioAssay (NCI).)
